Holding throughout (assay): yeast three-hybrid, YBZ-1, SC-Leu-His + 0.5 mM 3-AT, 4 days
Details in all cases: tags: N-Gal4 AD-HA kept; label: inside an RPR1-promoter hybrid RNA with tandem MS2 sites; ssRNA

In one experiment the target is PUM1 PUF domain R4-SNI (Homo sapiens, UniProt Q14671 828-1176, N971S;H972N;Q975I). An outline of the steps:
(§1)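 Matching RNA elements and Pumilio-1 PUF domain libraries, randomized at the three base-contacting residues of every repeat, were co-expressed from a centromeric plasmid in strain YBZ-1 (LexA–MS2 coat fusion, HIS3 reporter). The repeat regions were PCR-amplified and Illumina-sequenced from cells grown four days on SC-Leu (input) or SC-Leu-His + 0.5 mM 3-AT (selection). The interaction score is the log change in variant frequency from input to selection. It is computed in log2, with a pseudocount of 1 for absent variants.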

Another experiment deals with PUM1 PUF domain R4-DHS (Homo sapiens, UniProt Q14671 828-1176, N971D;Q975S). The essentials: as §1
Sequence of PUM1 PUF domain R4-DHS (Q14671 828-1176 N971D/Q975S): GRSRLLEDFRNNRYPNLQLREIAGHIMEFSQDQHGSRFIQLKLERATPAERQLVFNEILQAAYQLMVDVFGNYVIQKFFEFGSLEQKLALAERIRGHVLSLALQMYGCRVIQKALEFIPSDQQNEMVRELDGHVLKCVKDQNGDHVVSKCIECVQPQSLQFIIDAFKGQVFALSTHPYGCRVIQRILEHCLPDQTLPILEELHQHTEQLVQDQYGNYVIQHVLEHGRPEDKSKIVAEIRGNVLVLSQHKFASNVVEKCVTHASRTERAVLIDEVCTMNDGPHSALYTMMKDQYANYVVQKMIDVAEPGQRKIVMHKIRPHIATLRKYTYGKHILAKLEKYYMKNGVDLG
The target of another experiment is PUM1 PUF domain R4-SPY (Homo sapiens, UniProt Q14671 828-1176, N971S;H972P;Q975Y). An outline of the steps: as §1
A further experiment deals with PUM1 PUF domain R7-CHP (Homo sapiens, UniProt Q14671 828-1176, S1079C;N1080H;E1083P). The essentials: as §1
In the next experiment the target is PUM1 PUF domain R5-HCR (Homo sapiens, UniProt Q14671 828-1176, C1007H;R1008C;Q1011R). An outline of the steps:
as §1

A further experiment has as its target PUM1 PUF domain R5-RGK (Homo sapiens, UniProt Q14671 828-1176, C1007R;R1008G;Q1011K). An outline of the steps:
as §1

Another experiment has as its target PUM1 PUF domain R5-MYG (Homo sapiens, UniProt Q14671 828-1176, C1007M;R1008Y;Q1011G). An outline of the steps: as §1
The target of the next experiment is PUM1 PUF domain R5-QRD (Homo sapiens, UniProt Q14671 828-1176, C1007Q;Q1011D). An outline of the steps:
as §1

The target of another experiment is PUM1 PUF domain R5-LFR (Homo sapiens, UniProt Q14671 828-1176, C1007L;R1008F;Q1011R). The essentials: as §1
For a further experiment, the target named is T1, PUM1 PUF domain R6-CFK (Homo sapiens, UniProt Q14671 828-1176, N1043C;Y1044F;Q1047K).
T1 sequence: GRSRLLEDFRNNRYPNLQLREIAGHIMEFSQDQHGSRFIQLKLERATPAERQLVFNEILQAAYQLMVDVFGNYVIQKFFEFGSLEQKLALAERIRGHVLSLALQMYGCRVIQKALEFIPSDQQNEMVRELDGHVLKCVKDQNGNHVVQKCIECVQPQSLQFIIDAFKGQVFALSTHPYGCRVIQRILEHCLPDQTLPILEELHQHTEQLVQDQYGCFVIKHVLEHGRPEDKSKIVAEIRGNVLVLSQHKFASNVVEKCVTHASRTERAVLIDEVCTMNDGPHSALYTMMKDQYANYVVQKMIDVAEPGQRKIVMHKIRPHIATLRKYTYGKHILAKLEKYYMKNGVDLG
The essentials: as §1

The target in the next experiment is PUM1 PUF domain R4-ALC (Homo sapiens, UniProt Q14671 828-1176, N971A;H972L;Q975C). An outline of the steps:
as §1

The target in a further experiment is PUM1 PUF domain R3-VRL (Homo sapiens, UniProt Q14671 828-1176, C935V;Q939L). The essentials: as §1
The target in another experiment is T2, PUM1 PUF domain R6-QWS (Homo sapiens, UniProt Q14671 828-1176, N1043Q;Y1044W;Q1047S).
T2 sequence: T1 sequence with C216Q, F217W, K220S
An outline of the steps: as §1

The target of the next experiment is PUM1 PUF domain R4-YRC (Homo sapiens, UniProt Q14671 828-1176, N971Y;H972R;Q975C). An outline of the steps: as §1
For another experiment, the target named is PUM1 PUF domain R4-SIG (Homo sapiens, UniProt Q14671 828-1176, N971S;H972I;Q975G). An outline of the steps: as §1
The next experiment has as its target PUM1 PUF domain R3-RSG (Homo sapiens, UniProt Q14671 828-1176, C935R;R936S;Q939G). The essentials:
as §1

The target in another experiment is PUM1 PUF domain R3-HRR (Homo sapiens, UniProt Q14671 828-1176, C935H;Q939R). The essentials:
as §1

Another experiment addresses T3, PUM1 PUF domain R6-TFQ (Homo sapiens, UniProt Q14671 828-1176, N1043T;Y1044F).
T3 sequence: T1 sequence with C216T, K220Q
An outline of the steps: as §1

For another experiment, the target named is PUM1 PUF domain R3-RDK (Homo sapiens, UniProt Q14671 828-1176, C935R;R936D;Q939K). An outline of the steps:
as §1

A further experiment has as its target PUM1 PUF domain R2-DWL (Homo sapiens, UniProt Q14671 828-1176, N899D;Y900W;Q903L). The essentials:
as §1

Numbering of substitutions follows the chain as printed.

Results on twelve sequences are retold here after paper PMC8384837, “Expanding the binding specificity for RNA recognition by a PUF domain”.

Sequence of PUM1 PUF domain R5-RGK (Q14671 828-1176 C1007R/R1008G/Q1011K): as the sequence (Q14671 828-1176 N971D/Q975S) above, with D144N, S148Q, C180R, R181G, Q184K counted along it

For “GGCUAGAACUAGUGGAUCCCCCGGCGCCCGGCGGCUCGAGCCCGGGUAAGUGUACAUAGUCUGCAUGCCGCCGGGCGCCAUGCCUGCAGGUCGACUCUAGAAAACAUG”, the binding signal with PUM1 PUF domain R4-SNI was 2.5 log2 enrichment (interaction score); with PUM1 PUF domain R4-DHS, 3.02 log2 enrichment (interaction score).
Consider “GGCUAGAACUAGUGGAUCCCCCGGCGCCCGGCGGCUCGAGCCCGGGUAAGUGUAUAUAGUCUGCAUGCCGCCGGGCGCCAUGCCUGCAGGUCGACUCUAGAAAACAUG”, for which the binding signal with PUM1 PUF domain R4-SNI was 3.45 log2 enrichment (interaction score); with PUM1 PUF domain R4-DHS, 5.89 log2 enrichment (interaction score); with PUM1 PUF domain R4-SPY it was 1.88 log2 enrichment (interaction score).
Consider “GGCUAGAACUAGUGGAUCCCCCGGCGCCCGGCGGCUCGAGCCCGGGUAAGUCUAAAUAGUCUGCAUGCCGCCGGGCGCCAUGCCUGCAGGUCGACUCUAGAAAACAUG”, for which the binding signal with PUM1 PUF domain R7-CHP is 2.32 log2 enrichment (interaction score).
Take “GGCUAGAACUAGUGGAUCCCCCGGCGCCCGGCGGCUCGAGCCCGGGUAAGUGUCAAUAGUCUGCAUGCCGCCGGGCGCCAUGCCUGCAGGUCGACUCUAGAAAACAUG”: the figures for the binding signal with PUM1 PUF domain R5-HCR and in the experiment with PUM1 PUF domain R5-RGK were 2.3 log2 enrichment (interaction score) and 2.71 log2 enrichment (interaction score), respectively.
In the case of “GGCUAGAACUAGUGGAUCCCCCGGCGCCCGGCGGCUCGAGCCCGGGUAAGUGUUAAUAGUCUGCAUGCCGCCGGGCGCCAUGCCUGCAGGUCGACUCUAGAAAACAUG”, the binding signal with PUM1 PUF domain R5-HCR is 2.43 log2 enrichment (interaction score); with PUM1 PUF domain R5-RGK it was 3.44 log2 enrichment (interaction score); in the experiment with PUM1 PUF domain R5-MYG it was 3.99 log2 enrichment (interaction score).
As to “GGCUAGAACUAGUGGAUCCCCCGGCGCCCGGCGGCUCGAGCCCGGGUAAGUGUGAAUAGUCUGCAUGCCGCCGGGCGCCAUGCCUGCAGGUCGACUCUAGAAAACAUG”, the values for the binding signal with PUM1 PUF domain R5-QRD and in the experiment with PUM1 PUF domain R5-RGK were 5.16 log2 enrichment (interaction score) and 1.16 log2 enrichment (interaction score), respectively.
Take “GGCUAGAACUAGUGGAUCCCCCGGCGCCCGGCGGCUCGAGCCCGGGUAAGUGUAAAUAGUCUGCAUGCCGCCGGGCGCCAUGCCUGCAGGUCGACUCUAGAAAACAUG”: the binding signal with PUM1 PUF domain R5-LFR is 2.2 log2 enrichment (interaction score); with PUM1 PUF domain R4-DHS, 4.49 log2 enrichment (interaction score); with PUM1 PUF domain R6-CFK it was 3.27 log2 enrichment (interaction score); in the experiment with PUM1 PUF domain R4-ALC it was 3.15 log2 enrichment (interaction score); with PUM1 PUF domain R4-SPY it was 3.88 log2 enrichment (interaction score); in the experiment with PUM1 PUF domain R3-VRL it was 3.56 log2 enrichment (interaction score). Besides, the binding signal was 3.91 log2 enrichment (interaction score) with PUM1 PUF domain R6-QWS, 1.26 log2 enrichment (interaction score) in the experiment with PUM1 PUF domain R5-MYG, 4.13 log2 enrichment (interaction score) in the experiment with PUM1 PUF domain R4-YRC and 3.64 log2 enrichment (interaction score) in the experiment with PUM1 PUF domain R4-SIG.
Regarding “GGCUAGAACUAGUGGAUCCCCCGGCGCCCGGCGGCUCGAGCCCGGGUAAGUGGAAAUAGUCUGCAUGCCGCCGGGCGCCAUGCCUGCAGGUCGACUCUAGAAAACAUG”, in the experiment with PUM1 PUF domain R6-QWS, the binding signal is 3.82 log2 enrichment (interaction score).
With “GGCUAGAACUAGUGGAUCCCCCGGCGCCCGGCGGCUCGAGCCCGGGUAAGUGUAAGUAGUCUGCAUGCCGCCGGGCGCCAUGCCUGCAGGUCGACUCUAGAAAACAUG”, the binding signal with PUM1 PUF domain R3-RSG is 1.02 log2 enrichment (interaction score); with PUM1 PUF domain R3-HRR it was 2.66 log2 enrichment (interaction score).
With “GGCUAGAACUAGUGGAUCCCCCGGCGCCCGGCGGCUCGAGCCCGGGUAAGUGAAAAUAGUCUGCAUGCCGCCGGGCGCCAUGCCUGCAGGUCGACUCUAGAAAACAUG”, the binding signal in the experiment with PUM1 PUF domain R6-TFQ was 6.64 log2 enrichment (interaction score).
Take “GGCUAGAACUAGUGGAUCCCCCGGCGCCCGGCGGCUCGAGCCCGGGUAAGUGUAAUUAGUCUGCAUGCCGCCGGGCGCCAUGCCUGCAGGUCGACUCUAGAAAACAUG”: the binding signal in the experiment with PUM1 PUF domain R3-RSG was 3.59 log2 enrichment (interaction score); with PUM1 PUF domain R3-RDK it was 2.64 log2 enrichment (interaction score); with PUM1 PUF domain R3-HRR, 0.15 log2 enrichment (interaction score).
With “GGCUAGAACUAGUGGAUCCCCCGGCGCCCGGCGGCUCGAGCCCGGGUAAGUGUAAAAAGUCUGCAUGCCGCCGGGCGCCAUGCCUGCAGGUCGACUCUAGAAAACAUG”, the binding signal in the experiment with PUM1 PUF domain R2-DWL is 6.44 log2 enrichment (interaction score).
